# Results reported in the supplement of paper PMC6555819.
# How the values were obtained:
# Test in all cases: PBM binding z-score (relative to random genomic background probes); higher = stronger binding; sequences stand for … in GC…GCGATTGACAGCGTAGAATGAAGG
# [1] = system: FXR:RXRa (NR concentration 270 nM, RXRa partner concentration 90 nM)
# Summary of the method: (§1)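 Each nuclear receptor dimer, without ligand, was incubated for 1 h on custom Agilent 4×180K protein-binding microarrays. Binding was detected with antibodies against each partner (one per run), and scanned fluorescence was regression-normalized. The binding z-scores are referenced to random human genomic background probes.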
# [2] = system: LXRa:RXRa (NR concentration 270 nM, RXRa partner concentration 90 nM)
# Summary of the method: as §1
# [3] = system: LXRa homodimer (NR concentration 270 nM)
# Summary of the method: as §1
# [4] = system: LXRb:RXRa (NR concentration 270 nM, RXRa partner concentration 90 nM)
# Summary of the method: as §1
# [5] = system: LXRb homodimer (NR concentration 270 nM)
# Summary of the method: as §1
# [6] = system: PPARa:RXRa (NR concentration 270 nM, RXRa partner concentration 90 nM)
# Summary of the method: as §1
# [7] = system: PPARg:RXRa (NR concentration 180 nM, RXRa partner concentration 90 nM)
# Summary of the method: as §1
# [8] = system: PPARg:RXRa 270nM:90nM, anti-RXR (NR concentration 270 nM, RXRa partner concentration 90 nM)
# Summary of the method: as §1
# [9] = system: PPARg:RXRa 30nM:10nM, anti-RXR (NR concentration 30 nM, RXRa partner concentration 10 nM)
# Summary of the method: as §1
# [10] = system: PPARg:RXRa 90nM:30nM, anti-RXR (NR concentration 90 nM, RXRa partner concentration 30 nM)
# Summary of the method: as §1
# [11] = system: PPARg:RXRa DBDmut IVT, anti-RXR (DBD mutation: RXRa K156A/R161A, NR concentration 270 nM, RXRa partner concentration 90 nM)
# Summary of the method: as §1
# [12] = system: PPARg:RXRa IVT, anti-PPARg (NR concentration 270 nM, RXRa partner concentration 90 nM)
# Summary of the method: as §1
# [13] = system: PPARg DBDmut:RXRa IVT, anti-PPARg (DBD mutation: PPARg1 K132A/R137A, NR concentration 270 nM, RXRa partner concentration 90 nM)
# Summary of the method: as §1
# [14] = system: PPARg DBDmut IVT, anti-PPARg (DBD mutation: PPARg1 K132A/R137A, NR concentration 270 nM)
# Summary of the method: as §1
# [15] = system: PPARg homodimer (NR concentration 180 nM)
# Summary of the method: as §1
# [16] = system: PXR:RXRa (NR concentration 270 nM, RXRa partner concentration 90 nM)
# Summary of the method: as §1
# [17] = system: PXR homodimer (NR concentration 270 nM)
# Summary of the method: as §1
# [18] = system: RARa:RXR (NR concentration 270 nM, RXRa partner concentration 90 nM)
# Summary of the method: as §1
# [19] = system: RARa homodimer (NR concentration 270 nM)
# Summary of the method: as §1
# [20] = system: RARb:RXRa (NR concentration 270 nM, RXRa partner concentration 90 nM)
# Summary of the method: as §1
Sequence,PBM binding z-score [1],PBM binding z-score [2],PBM binding z-score [3],PBM binding z-score [4],PBM binding z-score [5],PBM binding z-score [6],PBM binding z-score [7],PBM binding z-score [8],PBM binding z-score [9],PBM binding z-score [10],PBM binding z-score [11],PBM binding z-score [12],PBM binding z-score [13],PBM binding z-score [14],PBM binding z-score [15],PBM binding z-score [16],PBM binding z-score [17],PBM binding z-score [18],PBM binding z-score [19],PBM binding z-score [20]
AATACAGGGTCACTAGGCTAGAGTAGGTACGAAT,6.21,5.05,0.889,3.9,0.775,5.9,7.63,6.19,2.53,5.09,3.32,5.41,1.74,1.68,2.15,2.96,0.638,3.99,1.21,4.28
CGTCCAAGGTCAATGCTAGGTCAGTGGAAGCATT,6.99,5.73,3.02,3.78,0.891,4.81,4.07,4.24,1.28,3.23,3.31,3.57,-0.546,-0.435,5.36,4.87,1.99,6.1,1.39,5.17
TCGTGTAGATCAAGCAGGTTAAGAAAGCCTGAGT,0.141,0.107,-0.392,0.143,-0.921,0.588,-0.429,0.747,2.07,1.61,1.24,-0.0546,-0.931,-0.429,0.148,0.421,0.251,0.318,0.0709,0.0461
TGAATGAGGTTAAAGATCATGGAACGTGGCGTCG,3.15,2.8,-0.213,1.93,-0.192,4.81,6.66,6.58,4.73,6.88,1.79,3.19,0.0999,-0.204,0.9,2.49,0.119,3.73,0.174,2.04
CTCGAAAGGTCGTGCTCAGGTGATTATACCAAAC,4.98,4.19,0.561,3.64,0.429,4.83,2.63,3.52,0.939,2.35,0.733,1.72,1.57,0.403,2.1,3.55,0.276,4.32,0.268,3.86
ATATGTAAGTTACATCCGGGTCATTCAGGCTATG,1.87,2.38,0.923,2.19,0.757,2.83,1.41,1.44,0.868,1.01,1.5,2.35,1.58,1.58,1.11,3.02,2.6,2.96,0.872,1.72
AGAATGAGGTTCAGATCAGGGAAACAGAATACAT,0.604,0.299,-0.377,0.614,-0.379,1.14,0.585,-0.121,0.313,0.345,-0.151,0.433,1.08,0.118,0.165,0.507,0.222,1.41,0.488,0.706
CAAACTAGGTCATAGGTCAAAGTCGAGCCAACCA,7.12,5.85,3.78,5.36,1.14,7.84,12.8,10.5,11.6,12,8.12,8.93,3.18,1.68,3.4,5.05,0.241,7.38,0.929,4.76
CGTCCAAGGTCAATGCTAGGTCAGTTAAAGCATT,6.86,5.46,3.07,4.57,0.641,5.2,3.88,4.44,1.26,3.34,3.07,3.94,0.0858,0.055,4.36,4.89,1.22,5.78,1.02,5.21
TCTCGGAAGACACGAAGGTCAGAGCTTTCCAGAG,0.883,0.652,-0.454,0.74,-0.988,1.79,0.356,1.57,2.55,1.71,1.64,0.221,-0.344,-0.823,0.689,1.12,-0.144,1.53,-0.631,2.27
TCATAGAGGTAATACAGGTGAAAGTCGGCATCTA,0.717,1.43,-0.283,0.754,-0.377,1.85,0.997,1.86,3.1,2.46,2.41,1.82,0.716,0.411,0.49,0.522,-0.0711,1.04,0.214,0.478
CAAACTAGGTTAAGAGGTCAAAGTCCGCTTCCCG,5.61,5.82,6.25,4.8,1.58,5.87,7.84,7.23,5.52,7.19,7.16,7.32,2.96,2.44,4.58,5.64,2.31,6.47,2.19,4.23
GCTGGTAGGTCAACTGATGGTCAGCTAAAGCTCG,4.7,3.62,0.696,2.66,0.322,4.64,4.59,4.72,1.84,3.71,5.49,5.82,0.658,0.562,3.06,2.3,-0.226,3.53,1.16,4.29
ATCTCTAGGTAACAAGTTCCGTGAAAGAGAGGAC,0.25,-0.0278,0.209,0.0127,0.506,0.431,0.903,1.28,0.68,1.07,3.05,2.66,0.253,1.32,0.831,-0.111,0.636,0.015,0.906,0.274
